This is a sample that favours compounds with a hit; in the whole collection about 4.6% have one here.
D1 agonist – activates the human D1 dopamine receptor | HEK293 T-REx D1 cells, calcium flux, agonist mode | hit rate 1% among 360,000 | activation, % at 2 µM; also: 0% is about no effect
Target sequence (P21728 whole entry, looked up): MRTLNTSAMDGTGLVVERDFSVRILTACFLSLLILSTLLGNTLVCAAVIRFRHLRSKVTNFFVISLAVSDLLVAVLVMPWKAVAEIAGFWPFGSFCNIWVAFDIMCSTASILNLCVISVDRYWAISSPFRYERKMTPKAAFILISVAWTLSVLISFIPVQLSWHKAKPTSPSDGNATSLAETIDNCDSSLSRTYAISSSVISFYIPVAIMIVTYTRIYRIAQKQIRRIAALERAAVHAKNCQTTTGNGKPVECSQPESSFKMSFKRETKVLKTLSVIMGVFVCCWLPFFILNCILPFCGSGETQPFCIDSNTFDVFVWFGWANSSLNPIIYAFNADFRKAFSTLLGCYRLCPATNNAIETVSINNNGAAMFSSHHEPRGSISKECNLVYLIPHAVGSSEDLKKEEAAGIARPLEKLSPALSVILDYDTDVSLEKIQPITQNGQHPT
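Inducible HEK293 T-REx D1 cells, force-coupled to calcium signalling, were plated at 4000 cells/well with tetracycline and held overnight at 30 C. After no-wash calcium dye loading, compound-evoked calcium rise over 180 s flagged agonists.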
D1 potentiator – potentiators of human D1 dopamine receptor; HEK293 TREx D1 cells, calcium flux, dopamine EC20 potentiation; potentiation, % at 10 µM; hit rate 0.036% among 360,000; in the data active = potentiation above about 30%; also: 0% is about no effect
TRHR ag – agonists of human TRH receptor. TRHR cells, calcium flux fluo-8, FDSS agonist mode. P34981. AID 493084. hit rate 0.18% among 360,000. activation, % at 2 µM; also: 0% is about no effect
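Steps: seed TRHR cells overnight; add fluo-8 no-wash Ca dye, RT 30 min–1.5 h; record 10 s baseline; pin-transfer compounds; monitor fluorescence 1 cycle/s for the agonist window. Calcium increases flag candidate agonists.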
TRHR enhancer – allosterically enhances the human TRH receptor. P34981. TRHR cells, fluo-8 calcium fluorescence, EC20 TRH enhancement. enhancement, % at 2 µM. hit rate 0.66% among 360,000. AID 493056; in the data active = enhancement above about 30%; also: 0% is about no effect
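TRHR-expressing cells loaded with fluo-8 calcium dye were read kinetically (ex 480/em 530) during compound addition, then stimulated with an EC20 of TRH (10 nM final). Enhancement of the Gq-mediated intracellular calcium response was scored.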
D1 antagonist – antagonists of human D1 dopamine receptor; HEK293 TREx D1 cells, calcium flux, dopamine EC80; hits give low values; activity change, negative = inhibition, % at 10 µM; hit rate 3.2% among 360,000; AID 504652; in the data active = activity change below about -30%; also: % is scaled to controls: 0 for no effect and ±100 for the full control effect
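Using tetracycline-induced force-coupled D1 Hek293 cells and a calcium dye, signals were followed for 180 s after compound, then for 180 s after EC80 dopamine, to detect inhibitors.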
Numbers without * were called inactive; . = no result shown; ! = repeats disagree. Rule as the data show it, unless noted: active = activation above about 30%; inactive = the rest.

SMILES | D1 agonist | D1 potentiator | TRHR ag | TRHR enhancer | D1 antagonist
COc1ccc(-c2cc(C(F)(F)F)nc(SCCC(=O)Nc3ccc(O)cc3)n2)cc1 | 0.7 | -6.2 | -0.3 | 2.7 | -10.4
CCN(CC(=O)Nc1c(F)cccc1F)C(=O)c1ccc2c(c1)S(=O)(=O)N=C1CCCCCN12 | 4.4 | 7.7 | -0.3 | 9.5 | 9.8
CCCC(O)(CCN1CCCCC1)c1ccc(OCC)cc1 (stereo not given) | 3.2 | -2.2 | 0.4 | -2.2 | -10.2
CC(=O)c1ccc(NC(=O)/C=C/c2ccc(C)o2)cc1 | 1.5 | -4.0 | -0.8 | 1.0 | -2.4
CC(=O)c1cccc(NC(=S)NC(=O)Cc2ccc(Cl)cc2)c1 | 63.1* | -4.9 | 6.3 | 3.3 | -1.5
CN1CCN(S(=O)(=O)c2ccc(N(C)Cc3cccs3)nc2)CC1 | 5.7 | -10.3 | -0.5 | 4.2 | -38.1*
Cc1c(NC(=O)C(C)OC(=O)COc2ccccc2)c(=O)n(-c2ccccc2)n1C (stereo not given) | 2.3 | -0.2 | 0.1 | -1.1 | -0.2
COCCCNc1ncnc2onc(-c3ccc(F)cc3)c12 | -0.5 | 1.0 | -0.1 | -4.2 | -12.0
CCOc1ccc(CCNC(=O)COC(=O)c2ccc(C)s2)cc1OCC | 0.7 | 9.7 | 0.6 | -10.6 | 2.3
CCCCN(CC)CCNC(=O)c1cc2c(-c3ccc(Cl)cc3)nn(C)c2s1 | 66.1*! | -1.2 | -0.2 | -5.7 | 6.1
O=C(NCc1cccc(Cl)c1)c1cc2c(s1)-c1ccccc1OC2 | 4.5 | -7.8 | 0.7 | 1.7 | -50.2*
CC(OC(=O)c1ccc(NC(=O)CC#N)cc1)C(=O)NC(=O)NC1CCCCC1 (stereo not given) | 4.0 | 7.1 | 1.6 | -0.1 | -32.4*
C=CCn1c(N)c(C(=O)Nc2ccccc2)c2nc3ccccc3nc21 | 4.3 | -3.4 | 0.0 | 13.9 | -35.9*
Cc1n[nH]c(=S)n1/N=C/c1ccc(OCc2ccc(Cl)cc2)cc1 | 1.3 | -2.0 | 0.5 | -0.5 | -33.9*
CCCCCCCCCC[N+](C)(C)CC/C=C1/c2ccccc2Sc2ccc(Cl)cc21 | 53.1* | -4.5 | 1.4 | 7.7 | 5.8
Cc1ccc(NC(=O)CCN2C(=O)c3cccc4cccc(c34)C2=O)cc1 | 0.0 | -7.7 | 0.4 | 16.3 | -32.6*
Cc1cc(Br)ccc1NC(=O)c1cc2c(=O)n(C)c3cc(Cl)ccc3c2s1 | 0.8 | 8.2 | 1.0 | 2.1 | 5.4
CCCCNC(=O)C1CCN(C(=O)N2CC(C)Oc3ccc(Cl)cc32)CC1 (stereo not given) | 2.8 | 0.5 | 0.2 | -5.7 | -12.7
CCOC(=O)c1ccc(N2C(=O)c3n[nH]c(-c4ccco4)c3C2c2ccc(F)cc2)cc1 (stereo not given) | 11.9 | 2.6 | 4.6 | 7.3 | 26.3
Cc1ccc(NC(=O)CCCCCN2C(=O)c3ccccc3C2=O)nc1 | 0.9 | -9.4 | -0.5 | 1.6 | -31.7*
CCOc1ccccc1NC(=O)c1nc2nc(C)cc(C(F)F)n2n1 | 2.2 | -0.3 | 0.0 | 10.3 | -4.1
COc1ccc(CN2CC34C=CC(O3)C(C(=O)O)C4C2=O)cc1 (stereo not given) | 0.8 | . | 0.0 | 2.0 | -57.6*
Cc1c(NC(=O)C(C)OC(=O)c2ccc(NC(=O)CC#N)cc2)c(=O)n(-c2ccccc2)n1C (stereo not given) | 2.2 | 1.0 | 0.4 | 10.9 | -32.9*
Cc1ccc(NC(=O)CN(c2ccc(Cl)cc2)S(=O)(=O)c2cc([N+](=O)[O-])ccc2Cl)c(C)c1 | 0.5 | -15.2 | 0.2 | -6.1 | -56.0*
COc1ccc(CC(=O)Nc2cc(S(=O)(=O)N3CCCCC3)ccc2C)cc1 | 2.8 | 0.3 | -0.2 | -12.9 | 3.3
SMILES | D1 agonist | D1 potentiator | TRHR ag | TRHR enhancer | D1 antagonist
COc1ccc(-c2cc3nc(C)c(CCC(=O)NC(C)c4ccccc4)c(C)n3n2)c(OC)c1 (stereo not given) | -0.7 | -0.7 | 0.0 | 1.8 | -7.1
COc1cc(/C=C2/SC(=S)N(Cc3ccccc3)C2=O)cc(Cl)c1O | 474.2* | 3.1 | 158.7* | 91.9* | -24.6
CC(=O)c1ccc(C(=O)Nc2nnc(-c3ccc(Cl)cc3)o2)cc1 | -0.3 | -8.8 | -0.8 | 2.4 | -31.9*
Cc1cc(C)cc(NC(=O)C2CCN(S(=O)(=O)c3cccc(-c4noc(C)n4)c3)CC2)c1 | 4.6 | 0.7 | -0.1 | -2.7 | 6.4
Cc1c(OCc2ccccc2)cccc1OCc1ccccc1 | 0.7 | -3.4 | 0.6 | -2.5 | 2.6
COc1ccc(NC(=O)NNC(=O)COc2ccc3cc(Br)ccc3c2)cc1OC | 7.6 | -0.4 | 0.7 | -3.5 | -3.3
CN1/C(=C\C=C(/C#N)C(=O)Nc2ccc(Cl)cc2)C(C)(C)c2ccccc21 | 81.1* | -4.7 | 46.0* | 7.5 | 2.8
CC(C(=O)Nc1ncc([N+](=O)[O-])s1)N1C(=O)c2ccccc2S1(=O)=O (stereo not given) | 3.7 | -3.6 | 0.7 | 1.3 | -35.1*
CC[n+]1c(/C=C/N(C)c2ccccc2)oc2ccc(Cl)cc21 | 1.3 | -12.2 | -0.5 | -7.1 | -11.7
Cc1cccc(S(=O)(=O)Nc2cccc3c2C(=O)c2ccccc2-3)c1 | 49.7* | 1.7 | 19.7 | -8.0 | 2.6
c1ccc(-c2ccccc2OCCN2CCCC2)cc1 | 7.4 | -12.2 | 0.6 | 2.6 | -19.2
CCC1CCC(N2CCN(c3ccc(F)cc3)CC2)CC1 (stereo not given) | 1.3 | -8.2 | -0.2 | -2.3 | -46.2*
Cc1cc(C(=O)Nc2c(C)nn(Cc3ccc(F)cc3)c2C)on1 | 6.7 | . | -1.0 | -4.3 | 4.6
CSc1nc(SCC(N)=O)c2c3c(sc2n1)CN(C)CC3 | 1.0 | -1.6 | 0.8 | -1.4 | 6.2
CCC1Sc2ccc(S(=O)(=O)Nc3ccc(OC)cc3)cc2NC1=O (stereo not given) | 30.4* | -4.8 | 4.9 | 0.7 | -36.3*
Cc1ccc(N/N=C(\C#N)C(N)=S)c(C)c1 | 37.0* | -12.2 | 3.4 | -3.0 | -34.9*
CCOc1ccc(NC(=O)CSc2nc3ccccc3nc2N2CCOCC2)cc1 | 2.6 | 2.6 | -0.5 | 34.2*! | 9.7
COc1ccc(N2CCN(CC(=O)Nc3ncc(C)s3)CC2)cc1 | 0.2 | 2.3 | -0.3 | 3.2 | 6.4
COC(=O)Cn1c(CN(C)Cc2ccccc2)nc2c1c(=O)n(C)c(=O)n2C | 1.5 | 4.2 | 0.4 | -3.9 | -0.2
CC(C(=O)NCC1CCCO1)n1cccc1C(=O)c1ccccc1 (stereo not given) | 1.5 | -1.9 | -0.5 | 8.8 | -31.5*
Cc1ccc(CNC(=O)c2oc3ccc(S(=O)(=O)N4CCCC(C)C4)cc3c2C)cc1 (stereo not given) | 1.6 | -0.7 | 0.6 | 1.5 | -4.7
Cc1ccc(-n2c(=O)c3c(C)c(C(=O)N(C)C)sc3n(CC(=O)N(C)c3ccccc3)c2=O)cc1C | -1.3 | 0.9 | -0.5 | 5.9 | 3.1
Cc1cc(Cl)ccc1Oc1nccc(N(C)C)c1C#N | 10.5 | -11.1 | 0.1 | -6.4 | -36.9*
COc1ccc(NC(=O)C2CCCN(S(=O)(=O)c3ccc4[nH]c(=O)ccc4c3)C2)cc1OC (stereo not given) | 1.8 | 0.2 | 0.0 | 38.9*! | -6.7
